# From paper PMC4601081
# Assays:
# Assay in all cases: cross-link between two proteins; cross-linking mass spectrometry
# [1] = target: 26S proteasome regulatory subunit RPN5 (UniProt Q12250)
# [2] = target: 26S proteasome regulatory subunit RPN6 (UniProt Q12377)
# [3] = target: 26S proteasome regulatory subunit RPN3 (UniProt P40016)
# [4] = target: 26S proteasome regulatory subunit RPN8 (UniProt Q08723)
# [5] = target: Ubiquitin C-terminal hydrolase RPN11 (UniProt P43588)
# [6] = target: 26S proteasome regulatory subunit RPN7 (UniProt Q06103)
# Sequence of 26S proteasome regulatory subunit RPN7 (Q06103 whole entry): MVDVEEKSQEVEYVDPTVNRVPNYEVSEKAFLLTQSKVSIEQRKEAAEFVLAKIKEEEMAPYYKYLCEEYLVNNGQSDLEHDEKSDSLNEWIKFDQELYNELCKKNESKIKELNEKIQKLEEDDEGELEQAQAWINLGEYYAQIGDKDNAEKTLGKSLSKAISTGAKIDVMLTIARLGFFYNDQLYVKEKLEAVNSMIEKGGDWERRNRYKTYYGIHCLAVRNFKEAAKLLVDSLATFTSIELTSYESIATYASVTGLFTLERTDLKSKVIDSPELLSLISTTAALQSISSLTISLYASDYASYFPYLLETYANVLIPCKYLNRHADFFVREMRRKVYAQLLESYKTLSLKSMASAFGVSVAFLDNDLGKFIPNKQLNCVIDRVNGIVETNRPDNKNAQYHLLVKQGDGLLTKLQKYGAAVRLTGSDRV
# Sequence of 26S proteasome regulatory subunit RPN6 (Q12377 whole entry): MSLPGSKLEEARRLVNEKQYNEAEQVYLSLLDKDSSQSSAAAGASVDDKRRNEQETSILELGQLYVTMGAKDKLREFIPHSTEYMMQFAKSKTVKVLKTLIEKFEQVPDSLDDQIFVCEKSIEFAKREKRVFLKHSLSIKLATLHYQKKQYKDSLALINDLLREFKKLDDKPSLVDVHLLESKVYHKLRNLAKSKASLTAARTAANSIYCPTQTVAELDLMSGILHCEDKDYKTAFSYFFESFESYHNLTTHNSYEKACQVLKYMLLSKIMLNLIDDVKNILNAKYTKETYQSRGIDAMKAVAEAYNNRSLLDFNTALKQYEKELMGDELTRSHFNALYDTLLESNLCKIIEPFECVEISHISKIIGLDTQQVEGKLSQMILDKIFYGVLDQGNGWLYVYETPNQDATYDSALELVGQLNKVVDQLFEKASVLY
# Sequence of 26S proteasome regulatory subunit RPN5 (Q12250 whole entry): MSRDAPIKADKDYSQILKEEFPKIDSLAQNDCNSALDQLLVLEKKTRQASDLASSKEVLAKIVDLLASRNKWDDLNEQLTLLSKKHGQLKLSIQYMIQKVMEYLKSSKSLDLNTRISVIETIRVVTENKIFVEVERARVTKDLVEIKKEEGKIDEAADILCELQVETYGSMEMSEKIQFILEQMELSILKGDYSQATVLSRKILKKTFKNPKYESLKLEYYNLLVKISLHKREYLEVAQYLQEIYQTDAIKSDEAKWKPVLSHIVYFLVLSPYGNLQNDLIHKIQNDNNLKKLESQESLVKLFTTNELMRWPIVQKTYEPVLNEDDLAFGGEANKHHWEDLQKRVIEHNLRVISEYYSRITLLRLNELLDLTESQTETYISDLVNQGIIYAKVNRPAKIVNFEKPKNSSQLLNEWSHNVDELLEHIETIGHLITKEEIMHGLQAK
# Sequence of 26S proteasome regulatory subunit RPN8 (Q08723 whole entry): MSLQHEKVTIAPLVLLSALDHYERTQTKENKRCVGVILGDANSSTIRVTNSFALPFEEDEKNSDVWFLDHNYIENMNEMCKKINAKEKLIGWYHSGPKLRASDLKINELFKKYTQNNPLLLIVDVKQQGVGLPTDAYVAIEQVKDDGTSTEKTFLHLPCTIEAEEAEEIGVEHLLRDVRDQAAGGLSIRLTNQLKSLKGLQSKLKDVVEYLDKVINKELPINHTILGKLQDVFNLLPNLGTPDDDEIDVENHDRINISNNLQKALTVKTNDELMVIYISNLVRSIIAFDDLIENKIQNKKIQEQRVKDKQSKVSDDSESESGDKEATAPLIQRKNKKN
# Sequence of Ubiquitin C-terminal hydrolase RPN11 (P43588 whole entry): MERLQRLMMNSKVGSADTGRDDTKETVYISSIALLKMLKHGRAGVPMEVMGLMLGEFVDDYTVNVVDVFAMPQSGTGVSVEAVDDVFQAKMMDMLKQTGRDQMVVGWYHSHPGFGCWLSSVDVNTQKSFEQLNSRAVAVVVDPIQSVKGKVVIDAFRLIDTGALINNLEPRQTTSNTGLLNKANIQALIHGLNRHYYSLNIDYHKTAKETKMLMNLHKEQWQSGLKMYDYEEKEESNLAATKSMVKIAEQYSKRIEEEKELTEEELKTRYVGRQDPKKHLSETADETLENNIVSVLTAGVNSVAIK
# Sequence of 26S proteasome regulatory subunit RPN3 (P40016 whole entry): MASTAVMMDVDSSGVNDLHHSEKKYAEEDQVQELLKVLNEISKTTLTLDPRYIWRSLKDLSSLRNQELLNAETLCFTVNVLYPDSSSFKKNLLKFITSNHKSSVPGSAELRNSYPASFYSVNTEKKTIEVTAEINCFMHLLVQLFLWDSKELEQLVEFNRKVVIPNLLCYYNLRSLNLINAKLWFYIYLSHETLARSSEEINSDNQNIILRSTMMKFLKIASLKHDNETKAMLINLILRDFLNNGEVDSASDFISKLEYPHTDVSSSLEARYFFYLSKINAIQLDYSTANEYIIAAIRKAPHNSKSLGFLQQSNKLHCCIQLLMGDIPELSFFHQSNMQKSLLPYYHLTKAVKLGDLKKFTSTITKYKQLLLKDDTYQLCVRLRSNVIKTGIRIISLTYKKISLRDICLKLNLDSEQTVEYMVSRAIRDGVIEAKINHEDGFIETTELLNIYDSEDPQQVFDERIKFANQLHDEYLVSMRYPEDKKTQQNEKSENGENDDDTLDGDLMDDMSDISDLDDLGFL
substance,measurement,setting,value
"26S proteasome regulatory subunit RPN8, Q08723",listed as a hit,[1],yes
same,listed as a hit,[2],yes
"26S proteasome complex subunit SEM1, O94742",listed as a hit,[3],yes
same,listed as a hit,[4],yes
same,listed as a hit,[5],yes
"Ubiquitin C-terminal hydrolase RPN11, P43588",listed as a hit,[1],yes
same,listed as a hit,[2],yes
same,listed as a hit,[6],yes
"26S proteasome regulatory subunit RPN9, Q04062",listed as a hit,[1],yes
same,listed as a hit,[4],yes
"26S proteasome regulatory subunit RPN3, P40016",listed as a hit,[6],yes
same,listed as a hit,[4],yes
same,listed as a hit,[5],yes
"26S proteasome regulatory subunit RPN7, Q06103",listed as a hit,[1],yes
same,listed as a hit,[2],yes
same,listed as a hit,[4],yes
"26S proteasome regulatory subunit RPN5, Q12250",listed as a hit,[2],yes
